Bioassay records deposited in PubChem by The Scripps Research Institute Molecular Screening Center.
Shown are actives, neighbours in structure and some others; about 1.2% of the full set was active somewhere.
NOD2 RIPK2 PPI – NOD2-RIPK2 binding disruptors in cells, primary screen, fluorescence, CHO cells, BLA complementation | Receptor-interacting serine/threonine-protein kinase 2 (Homo sapiens), O43353 | CCF4 ratio | inhibition, % at 4.98 µM | 360,000 tested, 0.38% active; in the data active = inhibition above about 21%
TLR4-MyD88 BLA – inhibitors of TLR4-MyD88 association in cells, primary screen, cell-based, HeLa CL3-4, BLA complementation, FRET ratio; 200,000 tested, 0.18% active; inhibition, % at 8.4 µM; HeLa CL3-4 TLR4/MyD88 BLA complementation; AID 861, 2007; Toll-like receptor 4 (Homo sapiens) + Myeloid differentiation primary response protein …; in the data active = inhibition above about 25%
ABHD5 PLIN5 PPI – ABHD5-PLIN5 interaction inhibitors, primary screen, cell lysate, split luciferase complementation, luminescence. Split G. princeps luciferase complementation, 4 h. inhibition, % at 4 µM. 360,000 tested, 0.78% active. AID 602281, 2012;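 active = inhibition above the mean inhibition across every tested compound plus 3 SD, cut at about 22% in these data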
Target sequence (Q00G26 whole entry, looked up): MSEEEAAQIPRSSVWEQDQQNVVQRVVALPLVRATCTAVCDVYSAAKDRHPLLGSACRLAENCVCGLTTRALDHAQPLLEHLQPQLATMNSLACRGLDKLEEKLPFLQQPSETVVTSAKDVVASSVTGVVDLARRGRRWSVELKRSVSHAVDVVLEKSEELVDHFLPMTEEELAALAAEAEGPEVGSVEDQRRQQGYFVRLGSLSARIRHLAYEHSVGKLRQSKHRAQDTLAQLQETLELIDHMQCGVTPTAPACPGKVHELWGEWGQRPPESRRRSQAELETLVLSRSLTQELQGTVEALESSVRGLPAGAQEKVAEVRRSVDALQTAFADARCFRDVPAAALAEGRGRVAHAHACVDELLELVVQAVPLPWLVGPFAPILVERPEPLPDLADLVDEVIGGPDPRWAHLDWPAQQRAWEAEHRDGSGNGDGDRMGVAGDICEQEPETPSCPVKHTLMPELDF
Target sequence (Q8WTS1 whole entry, looked up): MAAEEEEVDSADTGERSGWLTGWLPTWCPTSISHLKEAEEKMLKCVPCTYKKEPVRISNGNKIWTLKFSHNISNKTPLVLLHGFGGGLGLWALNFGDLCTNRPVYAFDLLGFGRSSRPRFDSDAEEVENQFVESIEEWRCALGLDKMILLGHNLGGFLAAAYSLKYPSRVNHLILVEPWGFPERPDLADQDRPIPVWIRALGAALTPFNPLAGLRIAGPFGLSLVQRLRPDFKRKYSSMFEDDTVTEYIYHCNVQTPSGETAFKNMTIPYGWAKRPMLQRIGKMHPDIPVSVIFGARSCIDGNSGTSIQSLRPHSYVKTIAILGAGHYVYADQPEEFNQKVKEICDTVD
TLR9-MyD88 block – inhibitors of TLR9-MyD88 association in cells, primary screen, cell-based, CHO, BLA complementation, fluorescence; Toll-like receptor 9 (Homo sapiens) + Myeloid differentiation primary response protein …; CCF4 FRET ratio; inhibition, % at 4.98 µM; 340,000 tested, 0.21% active; AID 504734, 2011;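 active = inhibition above the mean over all tested compounds plus 3 SD, cut at about 21% in these data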
ABHD5-PLIN5 conf – ABHD5-PLIN5 interaction inhibitors, confirmation, biochemical, luminescence | shares compounds with ABHD5 PLIN5 PPI | inhibition, % at 4 µM | 2,200 tested, 67% active | AID 651612, 2012; in the data active = inhibition above about 23%
HNF4 split-luc – HNF4 dimerization inhibitors, counter-screen for ABHD5-PLIN5 interaction inhibitor project, biochemical, split-luciferase complementation, luminescence | 2,200 tested, 77% active | inhibition, % at 4 µM | shares compounds with ABHD5 PLIN5 PPI | AID 651674, 2012;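 active = mean inhibition across replicate wells exceeding the computed hit threshold, cut at about 13% in these data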;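 note: light from luciferase halves that rejoin when HNF4 fusion proteins dimerize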
A number is an active result; – = inactive; · = no result given.

SMILES	NOD2 RIPK2 PPI	TLR4-MyD88 BLA	ABHD5 PLIN5 PPI	TLR9-MyD88 block	ABHD5-PLIN5 conf	HNF4 split-luc
CCOC(=O)c1c(NC2=NS(=O)(=O)c3ccccc32)sc2c1CCCCC2	–	–	–	–	·	·
C=CCn1c(SCC(N)=O)nc2scc(-c3ccc(C)o3)c2c1=O	–	–	–	–	·	·
COc1ccccc1Cc1c(-c2ccc(F)cc2)nc2ccc(Br)cn12	–	·	–	·	·	·
O=c1[nH]c(C2CCN(S(=O)(=O)c3ccc(F)cc3)CC2)nc2c1nnn2Cc1ccc2c(c1)OCCO2	–	·	29	–	35	–
Cc1ccc2nc(N(CCCN(C)C)C(=O)c3ccc(S(=O)(=O)N4CCc5ccccc5C4)cc3)sc2c1	–	·	–	–	·	·
CC(C)c1ccc(NC(=O)C2Cc3c(-c4ccccc4Oc4ccccc4)ccnc3O2)cc1 (stereo not drawn)	–	·	–	·	·	·
COc1ccc(C(=O)/C=C/c2ccccc2)c(OC)c1	–	–	26	–	42	28
COc1nc(=O)n(C2C=CC(=O)O2)cc1F (stereo not drawn)	–	·	41	–	52	34
CCN(CC)C(=O)Cn1cc(C(=O)C(=O)N2CCN(c3ccc([N+](=O)[O-])cc3)CC2)c2ccccc21	–	·	–	–	·	·
Cc1cccn2c(=O)c3cc(C#N)c(=NC(=O)c4ccco4)n(Cc4ccco4)c3nc12	–	·	39.0	–	22.6	54.4
CC1(C)CC(=O)C(=Cc2cn(CCC#N)nc2-c2ccc(Cl)cc2)C(=O)C1	–	–	–	–	·	·
Cc1noc(C)c1CSCC(=O)N(C)CC(=O)Nc1ccc(F)c(F)c1F	–	·	–	–	·	·
COCc1cc(CNC(=O)C2CCC(=O)N(Cc3ccccc3OC)C2)[nH]n1 (stereo not drawn)	–	·	24	–	–	–
Cc1ccc(O)c(C(=O)/C=C/c2ccc3c(c2)OCCCO3)c1	–	–	31.7	–	66.0	45.4
Cc1nnc(NC(=O)CS(=O)(=O)Cc2ccccc2)s1	–	·	–	–	·	·
CCCCC(=O)Nc1cccc(NC(=O)c2cccc(Br)c2)c1	–	–	–	–	·	·
Cc1ccc(N=Cc2cccc(O)c2O)c(C)c1	–	–	–	–	·	·
O=c1[nH]c(/C=C\c2cccnc2)c([N+](=O)[O-])c(=O)[nH]1	–	–	–	–	·	·
O=C1CNC(=O)/C1=C\N1CCN(C(c2ccccc2)c2ccccc2)CC1	–	–	–	–	·	·
O=C(c1ccco1)N1CCN(c2cc(=O)n(-c3ccc(Cl)cc3)c(=O)[nH]2)CC1	–	–	–	–	·	·
COc1cc(/C=C2\COC/C(=C\c3ccc(O)c(OC)c3)C2=O)ccc1O	–	·	53.7	–	89.5	83.5
COc1ccc(OCc2cn(CC(=O)c3ccc(O)cc3)nn2)cc1	–	·	24	–	60	30
O=C(/C=C/c1ccc2c(c1)OCCCO2)c1ccccc1O	–	–	26.8	–	77.5	52.8
COc1ccc(N(C(=O)/C=C/c2ccccc2)C2=CC3CCC(C2)N3C)cc1 (stereo not drawn)	–	·	–	–	·	·
CCOc1ccc2[nH]c(=O)c(CN(Cc3ccco3)C(=O)c3ccc(Br)cc3)cc2c1	–	–	30	–	89	92
SMILES	NOD2 RIPK2 PPI	TLR4-MyD88 BLA	ABHD5 PLIN5 PPI	TLR9-MyD88 block	ABHD5-PLIN5 conf	HNF4 split-luc
COC(=O)CN1C(=O)N/C(=C/c2ccc(C)o2)C1=O	–	–	25	–	–	49
CCCCC(=O)NC(c1ccc(N(C)C)cc1)c1ccc2cccnc2c1O (stereo not drawn)	–	·	23	–	–	–
C=CCOC(=O)/C=C/C(=O)NC(N)=O	–	·	35	–	57	55
Cc1c(Nc2cc(N3CCOCC3)c3nonc3c2[N+](=O)[O-])c(=O)n(-c2ccccc2)n1C	·	–	·	·	·	·
Cc1ccc(/C=C/C(=O)NCC2COc3ccccc3O2)o1 (stereo not drawn)	–	–	23.8	–	49.3	62.7
CN(C)CCC(C(=O)c1ccccc1)c1cccnc1 (stereo not drawn)	–	·	–	–	·	·
N#CC1c2ccccc2C=CN1C(=O)N(c1ccccc1)c1ccccc1 (stereo not drawn)	–	·	36.2	–	32.0	34.0
CCSc1ncc(/C=N/Nc2ccccc2)n1C	–	–	–	–	·	·
Cc1ccc(C)c(S(=O)(=O)N2CCN(C(=O)c3cccnc3)CC2)c1	–	·	–	–	·	·
Cc1ccc(/C=C/C(=O)NCc2ccc(S(N)(=O)=O)cc2)o1	–	–	47.2	–	45.6	56.7
Cc1cc(C(=O)OCC(=O)NC2CCCC2)c2ccccc2n1	–	·	–	–	·	·
Cc1cc(C)c2cc(C)c(SCC(=O)NCc3ccco3)nc2c1	–	–	–	–	·	·
CCOc1cc(CNCCCN2CCOCC2)cc(Br)c1OCc1ccccc1Cl	–	–	30.1	–	–	17.4
Cc1cccc(N/C(N)=N/c2nc(C)c(Cc3ccccc3)c(=O)[nH]2)c1	–	–	–	–	·	·
CCCCC(=O)NC(c1ccc(N(CC)CC)cc1)c1ccc2cccnc2c1O (stereo not drawn)	–	·	–	–	·	·
CCC(C)c1ccc(NC(=O)Nc2cccnc2)cc1 (stereo not drawn)	–	·	–	–	·	·
O=C(Cn1cc(COc2c(F)c(F)cc(F)c2F)nn1)c1ccc(O)cc1	–	·	31	–	45	35
CN1CCN(C(=O)c2cc3c(c(-c4cccc(-c5cc6ccccc6o5)c4)n2)[C@H](CCO)N(S(=O)C(C)(C)C)C3)CC1 (stereo partly drawn)	–	·	–	·	·	·
C=CCn1c(SCC(=O)NCC2CCCO2)nc2scc(-c3ccco3)c2c1=O (stereo not drawn)	–	–	34	–	34	82
O=C1C(=Cc2ccco2)CCC1=Cc1ccco1	–	·	37	–	59	89
CC(=O)Nc1cc2c(cc1NC(=O)Cn1nnc(-c3ccc(C)o3)n1)OCCO2	–	–	–	–	·	·
CCOC(=O)Cc1nnc(NC(=O)CCc2ccccc2)s1	–	·	–	–	·	·
COC(=O)C1=C(C)N(Cc2ccco2)C(=O)/C1=C\c1ccc([N+](=O)[O-])cc1	–	–	70	–	98	95
C=C[C@]1(C)C=C2C(=O)[C@@]3(O)OC(=O)[C@@]4(CCCC(C)(C)[C@H]34)[C@@]2(O)CC1	–	·	72	·	61	81
